# The full ranking holds about 81,000 sequences; the median of “one-hybrid fitness for binding NBS DNA” is about -0.1, and the highest 2% start at about 0.36. What follows is part of a selection rich in the highest values, with near analogues and random picks from the rest.
# B1: Caulobacter ParB omega fusion; a variant is named by its letters at X, in order, B8GW30 (parent)
# chain: MESVVVGEPGMSEGRRGLGRGLSALLGEVDAAPAQAPGEQLGGSREAPIEILQRNPDQPRRTFREEDLEDLSNSIREKGVLQPILVRPSPDTAGEYQIVAGERAWRAAQRAGLKTVPIMVRELDDLAVLEIGIIENVQRADLNVLEEALSYKVLMEKFERTQENIAQTIGKSXSHVANXMRLLXLPDEVQSYLVSGELTAXHARAIAAAADPVALAKQIIEGGLSVRETEALARKAPNLSAGKSKGGRPPRVKDTDTQALESDLSSVLGLDVSIDHRGSTGTLTITYATLEQLDDLCNRLTRGI
# Variants of: B1
# Assay: one-hybrid fitness for binding NBS DNA (the Noc-binding site; scaled: cognate 1, non-cognate 0); higher = stronger binding
# Conditions: with NBS DNA site
# Summary of the method: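 On M9-minus-histidine containing 0.1 mM IPTG and 5 mM 3-AT, E. coli USO cells with a HIS3 reporter, site 19 bp from the promoter, grew 48 hours at 37°C to select Caulobacter ParB libraries randomised at four specificity codons. Plasmids from before and after were Illumina-sequenced, with three replicate libraries pooled and variants under 10 reads left out. Fitness is the log change in variant-to-wild-type read ratio, rescaled against cognate and non-cognate.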
row,Variant,one-hybrid fitness for binding NBS DNA
1,QFMT,≤ 0.2
2,SSYL,≤ 0.2
3,ETES,≤ 0.2
4,RVIR,0.242
5,VVRC,≤ 0.2
6,HHPQ,≤ 0.2
7,VVGI,≤ 0.2
8,EYWD,≤ 0.2
9,RCRA,0.422
10,RPRA,≤ 0.2
11,RSRA,0.317
12,RTDA,≤ 0.2
13,RYDA,≤ 0.2
14,RYYA,≤ 0.2
15,RTRA,0.446
16,RMRA,0.409
17,RMDA,≤ 0.2
18,RMYA,≤ 0.2
19,RYRA,0.367
20,RTYA,0.268
21,GMVG,≤ 0.2
22,QAEN,≤ 0.2
23,LNQS,≤ 0.2
24,QLYL,≤ 0.2
25,PLQD,≤ 0.2
26,RKRA,0.45

row,Variant,one-hybrid fitness for binding NBS DNA
1,RKYA,0.344
2,RKDA,≤ 0.2
3,LPLA,≤ 0.2
4,AQDR,≤ 0.2
5,LIAK,≤ 0.2
6,RQKP,≤ 0.2
7,RQKN,0.214
8,RQKD,≤ 0.2
9,RQKC,0.381
10,RQVC,≤ 0.2
11,RQYC,≤ 0.2
12,RQVH,≤ 0.2
13,RQKH,0.376
14,RQKS,0.581
15,PEWV,≤ 0.2
16,NNCS,≤ 0.2
17,ASVF,≤ 0.2
18,CPDH,≤ 0.2
19,EDYG,≤ 0.2
20,PTEW,≤ 0.2
21,LKYT,≤ 0.2
22,VKLR,≤ 0.2
23,WHHR,≤ 0.2
24,CGEV,≤ 0.2
25,PNVE,≤ 0.2
26,RKKV,0.277

row,Variant,one-hybrid fitness for binding NBS DNA
1,WVQL,≤ 0.2
2,KPVT,≤ 0.2
3,KCKT,0.212
4,KRVT,0.547
5,KCVT,≤ 0.2
6,KPKT,≤ 0.2
7,KRKT,0.66
8,CLTC,≤ 0.2
9,AGTG,≤ 0.2
10,LNTG,≤ 0.2
11,GMVQ,≤ 0.2
12,PNQS,≤ 0.2
13,SNTG,≤ 0.2
14,AFGR,≤ 0.2
15,RKNW,≤ 0.2
16,QVNH,≤ 0.2
17,QVYT,0.268
18,QVNT,0.44
19,QVPT,≤ 0.2
20,QVRT,0.56
21,QVHP,≤ 0.2
22,QVHS,0.296
23,QVDT,≤ 0.2
24,QVHT,0.373
25,VWQD,≤ 0.2
26,RNQS,0.281

row,Variant,one-hybrid fitness for binding NBS DNA
1,FLHG,≤ 0.2
2,RSTP,≤ 0.2
3,RATP,≤ 0.2
4,RATR,0.43
5,RATN,≤ 0.2
6,RTTQ,≤ 0.2
7,RSTR,0.447
8,RITP,≤ 0.2
9,RITD,≤ 0.2
10,RSTN,≤ 0.2
11,RITR,0.437
12,RTTF,≤ 0.2
13,RTTR,0.571
14,PCDK,≤ 0.2
15,FRRH,≤ 0.2
16,RLSY,≤ 0.2
17,INTS,≤ 0.2
18,LHDW,≤ 0.2
19,TECL,≤ 0.2
20,SMQN,≤ 0.2
21,TDVE,≤ 0.2
22,RHTG,≤ 0.2
23,RRTR,0.75
24,RRTC,0.314
25,RKTK,≤ 0.2
26,RLTY,≤ 0.2

row,Variant,one-hybrid fitness for binding NBS DNA
1,RLTR,0.443
2,RLTQ,≤ 0.2
3,RKTN,≤ 0.2
4,RHTR,0.459
5,RKTR,0.602
6,RRTF,≤ 0.2
7,RHTK,≤ 0.2
8,RNPQ,≤ 0.2
9,MEAC,≤ 0.2
10,CITN,≤ 0.2
11,YDAI,≤ 0.2
12,TGAY,≤ 0.2
13,NFLN,≤ 0.2
14,CWAR,≤ 0.2
15,PSCM,≤ 0.2
16,QDAF,≤ 0.2
17,APPH,≤ 0.2
18,CTYS,≤ 0.2
19,ATYE,≤ 0.2
20,RPTR,≤ 0.2
21,RMTH,≤ 0.2
22,RMTR,0.446
23,RMTP,≤ 0.2
24,RCTR,0.534
25,RFTR,0.298
26,FPHC,≤ 0.2

row,Variant,one-hybrid fitness for binding NBS DNA
1,CSFN,≤ 0.2
2,QPVR,0.377
3,QSVR,0.379
4,QCVR,0.48
5,QSVN,≤ 0.2
6,QSVD,≤ 0.2
7,QPVN,≤ 0.2
8,QPVH,≤ 0.2
9,QDVR,≤ 0.2
10,QGVR,≤ 0.2
11,RICA,≤ 0.2
12,IIHR,≤ 0.2
13,TNLI,≤ 0.2
14,SPSF,≤ 0.2
15,FYQC,≤ 0.2
16,GTTP,≤ 0.2
17,QPER,≤ 0.2
18,QTEP,≤ 0.2
19,QIER,0.219
20,QSER,0.285
21,QRER,0.637
22,QTER,0.458
23,QHER,0.288
24,QTEN,≤ 0.2
25,QCER,0.438

# — a collection of fitness landscapes (doi:10.1016/j.celrep.2020.107928)
